We go through 2 sequences from publication PMC7862700, “An all-to-all approach to the identification of sequence-specific readers for epigenetic DNA modifications on cytosine”.

Test in all cases: DAPPL (digital affinity profiling via proximity ligation, sequencing); 10 mM Tris-HCl pH 7.5, 50 mM NaCl, 1 mM DTT, 4% glycerol, room temperature, 30 min; GST-TFs on glutathione beads, 16-mer random dsDNA library, 0.1% formaldehyde crosslink after washing; high values mean tight binding
For one test, the target named is T1, FLI1 (Homo sapiens, UniProt Q01543 1-452).
T1 sequence: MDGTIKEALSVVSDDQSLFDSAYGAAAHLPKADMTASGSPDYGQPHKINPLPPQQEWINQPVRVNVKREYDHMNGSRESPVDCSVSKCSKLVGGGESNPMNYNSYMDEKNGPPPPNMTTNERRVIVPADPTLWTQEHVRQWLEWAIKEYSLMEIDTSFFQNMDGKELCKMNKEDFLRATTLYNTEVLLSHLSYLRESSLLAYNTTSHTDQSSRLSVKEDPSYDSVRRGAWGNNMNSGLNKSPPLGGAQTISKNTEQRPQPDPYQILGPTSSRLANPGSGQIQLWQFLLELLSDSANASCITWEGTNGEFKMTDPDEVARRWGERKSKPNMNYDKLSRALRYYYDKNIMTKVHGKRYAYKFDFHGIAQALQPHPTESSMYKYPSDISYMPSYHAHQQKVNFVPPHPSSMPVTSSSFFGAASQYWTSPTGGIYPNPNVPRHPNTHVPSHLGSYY
The following applies: protein: recombinant; tags: N-terminal GST; dsDNA, one strand shown. Put shortly:
(§1)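 Each value of binding signal is a hexamer's read frequency for a factor divided by the same hexamer's frequency in the tag-only sample. Barcoded, bead-captured GST fusions of human transcription factors made in yeast were pooled with that sample and incubated with 200 nmole of a random double-stranded 16-mer DNA library in Tris/NaCl/DTT/glycerol buffer at room temperature for 30 min. Washing, 0.1% formaldehyde crosslinking, proximity ligation, PCR and Illumina NextSeq500 sequencing followed.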

Another test addresses T2, ERG (Homo sapiens, UniProt P11308 1-479).
T2 sequence: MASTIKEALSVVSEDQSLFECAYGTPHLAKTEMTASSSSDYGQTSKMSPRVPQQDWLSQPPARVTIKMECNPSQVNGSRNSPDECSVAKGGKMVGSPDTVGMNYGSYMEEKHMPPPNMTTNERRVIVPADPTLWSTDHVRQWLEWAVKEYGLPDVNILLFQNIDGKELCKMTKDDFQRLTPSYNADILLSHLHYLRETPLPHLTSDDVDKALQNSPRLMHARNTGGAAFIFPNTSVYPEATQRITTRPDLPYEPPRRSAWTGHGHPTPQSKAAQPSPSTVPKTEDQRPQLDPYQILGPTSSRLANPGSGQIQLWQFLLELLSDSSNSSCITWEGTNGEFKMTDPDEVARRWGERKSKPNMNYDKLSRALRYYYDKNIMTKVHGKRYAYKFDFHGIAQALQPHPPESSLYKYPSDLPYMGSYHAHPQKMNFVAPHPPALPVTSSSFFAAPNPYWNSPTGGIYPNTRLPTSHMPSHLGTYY
The settings on record: protein: recombinant; tags: N-terminal GST; dsDNA, one strand shown. Put shortly:
as §1

A further test deals with ELF1 (Homo sapiens, UniProt P32519 1-619). The settings on record: protein: recombinant; tags: N-terminal GST; dsDNA, one strand shown. Put shortly:
as §1

The target in the next test is SPIB (Homo sapiens, UniProt Q01892 1-262). The settings on record: protein: recombinant; tags: N-terminal GST; dsDNA, one strand shown. Put shortly:
as §1

The next test deals with T3, ELK3 (Homo sapiens, UniProt P41970 1-407).
T3 sequence: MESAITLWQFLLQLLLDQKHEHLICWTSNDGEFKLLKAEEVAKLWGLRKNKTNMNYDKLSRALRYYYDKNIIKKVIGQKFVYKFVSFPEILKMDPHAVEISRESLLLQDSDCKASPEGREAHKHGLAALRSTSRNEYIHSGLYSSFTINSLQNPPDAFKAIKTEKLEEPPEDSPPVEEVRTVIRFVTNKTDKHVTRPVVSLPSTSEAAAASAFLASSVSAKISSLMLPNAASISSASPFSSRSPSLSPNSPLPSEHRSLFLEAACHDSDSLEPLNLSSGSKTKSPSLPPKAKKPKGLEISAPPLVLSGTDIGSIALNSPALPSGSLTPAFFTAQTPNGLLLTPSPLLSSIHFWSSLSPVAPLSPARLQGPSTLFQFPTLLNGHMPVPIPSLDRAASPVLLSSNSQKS
The following applies: protein: recombinant; tags: N-terminal GST; dsDNA, one strand shown. Put shortly: as §1

In another test the target is HSF1 (Homo sapiens, UniProt Q00613 1-529). The settings on record: protein: recombinant; tags: N-terminal GST; chain copies: 3; dsDNA, one strand shown. Put shortly:
as §1

The next test concerns the target ETV1 (Homo sapiens, UniProt P50549 1-477). The settings on record: protein: recombinant; tags: N-terminal GST; dsDNA, one strand shown. Put shortly:
as §1

Another test deals with T4, ERF (Homo sapiens, UniProt P50548 1-548).
T4 sequence: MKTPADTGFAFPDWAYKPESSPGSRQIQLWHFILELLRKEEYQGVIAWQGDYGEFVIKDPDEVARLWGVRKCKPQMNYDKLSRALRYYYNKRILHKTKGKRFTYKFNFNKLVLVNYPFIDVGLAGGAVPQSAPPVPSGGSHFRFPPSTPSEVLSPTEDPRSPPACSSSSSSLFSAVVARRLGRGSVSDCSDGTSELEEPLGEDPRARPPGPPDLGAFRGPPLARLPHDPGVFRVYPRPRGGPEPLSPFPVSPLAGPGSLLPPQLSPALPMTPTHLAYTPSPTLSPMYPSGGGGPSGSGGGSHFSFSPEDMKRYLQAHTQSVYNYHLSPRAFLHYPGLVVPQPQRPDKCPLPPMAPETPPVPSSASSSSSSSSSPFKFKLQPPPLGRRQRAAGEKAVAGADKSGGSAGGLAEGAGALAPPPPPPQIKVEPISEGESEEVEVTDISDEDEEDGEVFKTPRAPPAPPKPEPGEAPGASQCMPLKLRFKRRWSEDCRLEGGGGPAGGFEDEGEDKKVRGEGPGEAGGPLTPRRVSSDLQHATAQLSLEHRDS
The settings on record: protein: recombinant; tags: N-terminal GST; dsDNA, one strand shown. Put shortly: as §1

The target in the next test is T5, ETV3L (Homo sapiens, UniProt Q6ZN32 1-361).
T5 sequence: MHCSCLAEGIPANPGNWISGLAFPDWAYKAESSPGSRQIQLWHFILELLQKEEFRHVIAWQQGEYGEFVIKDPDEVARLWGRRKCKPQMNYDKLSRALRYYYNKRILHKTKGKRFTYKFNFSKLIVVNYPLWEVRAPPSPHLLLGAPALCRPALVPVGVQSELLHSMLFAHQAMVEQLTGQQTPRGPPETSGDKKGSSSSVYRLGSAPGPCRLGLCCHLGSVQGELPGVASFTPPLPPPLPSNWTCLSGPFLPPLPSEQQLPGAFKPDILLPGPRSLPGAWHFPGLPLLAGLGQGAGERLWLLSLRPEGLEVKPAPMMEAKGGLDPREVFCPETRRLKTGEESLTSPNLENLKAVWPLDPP
The following applies: protein: recombinant; tags: N-terminal GST; dsDNA, one strand shown. Put shortly: as §1

The target of another test is T6, ETV3 (Homo sapiens, UniProt P41162-2 1-143).
T6 sequence: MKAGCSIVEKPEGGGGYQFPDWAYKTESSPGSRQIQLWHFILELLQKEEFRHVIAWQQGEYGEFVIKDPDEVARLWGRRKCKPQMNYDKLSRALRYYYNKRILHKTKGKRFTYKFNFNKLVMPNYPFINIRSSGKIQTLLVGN
The following applies: protein: recombinant; tags: N-terminal GST; dsDNA, one strand shown. Put shortly:
as §1

A further test concerns the target T7, EHF (Homo sapiens, UniProt Q9NZC4 1-300).
T7 sequence: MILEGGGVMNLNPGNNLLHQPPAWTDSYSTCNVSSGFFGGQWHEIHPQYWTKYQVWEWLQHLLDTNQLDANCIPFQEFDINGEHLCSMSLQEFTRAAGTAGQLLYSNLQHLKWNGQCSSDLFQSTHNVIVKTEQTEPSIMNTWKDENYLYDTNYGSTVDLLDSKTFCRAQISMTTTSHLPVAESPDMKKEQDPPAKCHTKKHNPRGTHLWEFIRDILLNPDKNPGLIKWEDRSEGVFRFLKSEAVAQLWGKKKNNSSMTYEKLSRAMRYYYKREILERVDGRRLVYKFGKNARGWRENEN
The following applies: protein: recombinant; tags: N-terminal GST; dsDNA, one strand shown. Put shortly:
as §1

The target of a further test is SPI1 (Homo sapiens, UniProt P17947 1-270). The settings on record: protein: recombinant; tags: N-terminal GST; dsDNA, one strand shown. Put shortly:
as §1

In another test the target is T8, ELK4 (Homo sapiens, UniProt P28324-2 1-405).
T8 sequence: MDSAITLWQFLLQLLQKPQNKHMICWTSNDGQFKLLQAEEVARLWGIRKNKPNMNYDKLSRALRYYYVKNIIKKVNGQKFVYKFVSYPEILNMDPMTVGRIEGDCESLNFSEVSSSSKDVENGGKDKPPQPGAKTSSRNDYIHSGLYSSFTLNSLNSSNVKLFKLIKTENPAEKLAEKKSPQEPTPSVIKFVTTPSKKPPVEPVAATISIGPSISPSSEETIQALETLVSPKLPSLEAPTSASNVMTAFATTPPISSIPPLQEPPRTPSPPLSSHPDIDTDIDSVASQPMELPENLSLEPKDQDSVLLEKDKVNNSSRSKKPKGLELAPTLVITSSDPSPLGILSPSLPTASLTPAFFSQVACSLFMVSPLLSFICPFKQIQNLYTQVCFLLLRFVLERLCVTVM
The following applies: protein: recombinant; tags: N-terminal GST; dsDNA, one strand shown. Put shortly: as §1

HSF1, sequence (Q00613 whole entry): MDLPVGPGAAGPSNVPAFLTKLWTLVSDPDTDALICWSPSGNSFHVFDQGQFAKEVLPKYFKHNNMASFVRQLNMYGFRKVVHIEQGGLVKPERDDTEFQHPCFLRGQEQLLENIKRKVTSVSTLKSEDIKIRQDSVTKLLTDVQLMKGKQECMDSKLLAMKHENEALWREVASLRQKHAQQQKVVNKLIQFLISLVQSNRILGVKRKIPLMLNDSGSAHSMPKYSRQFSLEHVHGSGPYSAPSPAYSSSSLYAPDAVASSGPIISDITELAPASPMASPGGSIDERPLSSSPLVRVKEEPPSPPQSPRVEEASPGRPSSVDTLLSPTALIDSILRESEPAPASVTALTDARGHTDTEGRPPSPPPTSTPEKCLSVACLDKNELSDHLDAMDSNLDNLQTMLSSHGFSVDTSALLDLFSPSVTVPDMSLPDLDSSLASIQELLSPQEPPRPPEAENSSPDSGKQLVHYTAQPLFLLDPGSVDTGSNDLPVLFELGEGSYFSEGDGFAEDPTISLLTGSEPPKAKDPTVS
SPIB, sequence (Q01892 whole entry): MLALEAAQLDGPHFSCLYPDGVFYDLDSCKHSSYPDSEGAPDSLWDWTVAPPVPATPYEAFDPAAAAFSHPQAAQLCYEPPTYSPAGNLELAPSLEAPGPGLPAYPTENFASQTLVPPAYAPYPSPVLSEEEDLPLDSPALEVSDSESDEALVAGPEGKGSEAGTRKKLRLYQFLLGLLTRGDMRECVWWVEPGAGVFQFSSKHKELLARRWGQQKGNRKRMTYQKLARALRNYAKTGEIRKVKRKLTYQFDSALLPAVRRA
ELF1, sequence (P32519 whole entry): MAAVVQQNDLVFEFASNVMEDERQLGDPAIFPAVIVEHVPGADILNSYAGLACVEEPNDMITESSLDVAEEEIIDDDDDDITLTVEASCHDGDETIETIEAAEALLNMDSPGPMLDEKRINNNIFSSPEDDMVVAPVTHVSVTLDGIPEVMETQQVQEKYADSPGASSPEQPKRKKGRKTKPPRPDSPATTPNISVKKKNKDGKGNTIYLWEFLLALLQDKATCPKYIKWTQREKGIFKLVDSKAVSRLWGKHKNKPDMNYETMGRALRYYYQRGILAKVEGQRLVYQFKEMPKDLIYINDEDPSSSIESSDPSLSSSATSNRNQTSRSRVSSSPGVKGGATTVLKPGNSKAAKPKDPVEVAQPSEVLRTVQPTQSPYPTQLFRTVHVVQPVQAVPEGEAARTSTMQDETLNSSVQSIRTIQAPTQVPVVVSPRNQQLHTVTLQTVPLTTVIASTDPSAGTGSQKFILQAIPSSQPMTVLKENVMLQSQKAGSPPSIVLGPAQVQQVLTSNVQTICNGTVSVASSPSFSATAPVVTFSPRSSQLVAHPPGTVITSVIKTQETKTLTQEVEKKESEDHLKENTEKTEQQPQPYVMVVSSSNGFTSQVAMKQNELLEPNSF
ETV1, sequence (P50549 whole entry): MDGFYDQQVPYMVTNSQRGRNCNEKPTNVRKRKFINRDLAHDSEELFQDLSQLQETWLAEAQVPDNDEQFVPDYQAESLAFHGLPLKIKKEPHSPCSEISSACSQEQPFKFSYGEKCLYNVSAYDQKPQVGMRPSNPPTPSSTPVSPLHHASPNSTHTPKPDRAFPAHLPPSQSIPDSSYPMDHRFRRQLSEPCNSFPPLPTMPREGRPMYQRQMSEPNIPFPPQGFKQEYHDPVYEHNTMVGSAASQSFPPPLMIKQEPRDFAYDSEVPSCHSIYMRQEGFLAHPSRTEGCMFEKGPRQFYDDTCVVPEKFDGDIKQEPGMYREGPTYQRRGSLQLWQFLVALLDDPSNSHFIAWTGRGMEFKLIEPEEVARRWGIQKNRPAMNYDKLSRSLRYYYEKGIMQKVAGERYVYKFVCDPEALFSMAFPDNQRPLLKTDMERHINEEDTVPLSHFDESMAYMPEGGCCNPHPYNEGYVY

Turning to CTCGGG, the binding signal with FLI1 was 1.06 fold enrichment (6-mer frequency, TF over GST control); with ERG it was 1.03 fold enrichment (6-mer frequency, TF over GST control); with ELF1, 1.09 fold enrichment (6-mer frequency, TF over GST control); with SPIB it was 1.03 fold enrichment (6-mer frequency, TF over GST control); with ELK3 it was 1.05 fold enrichment (6-mer frequency, TF over GST control); in the test with HSF1 it was 1.04 fold enrichment (6-mer frequency, TF over GST control). Moreover, the binding signal in the test with ETV1 is 1.03 fold enrichment (6-mer frequency, TF over GST control); in the test with ERF it was 1.02 fold enrichment (6-mer frequency, TF over GST control); with ETV3L, 1.09 fold enrichment (6-mer frequency, TF over GST control); with ETV3, 1 fold enrichment (6-mer frequency, TF over GST control).
In the case of TCGCGT, the binding signal was 1.01 fold enrichment (6-mer frequency, TF over GST control) with FLI1; 1 fold enrichment (6-mer frequency, TF over GST control) with ELF1; 1.02 fold enrichment (6-mer frequency, TF over GST control) with EHF; 1 fold enrichment (6-mer frequency, TF over GST control) in the test with SPI1; 1.01 fold enrichment (6-mer frequency, TF over GST control) with SPIB; 1.04 fold enrichment (6-mer frequency, TF over GST control) in the test with HSF1. In addition, in the test with ELK4, the binding signal is 1.06 fold enrichment (6-mer frequency, TF over GST control).
